The target of assay [1] is Tyrosine-protein kinase SYK (Homo sapiens) (UniProt P43405). As to conditions: at 10 µM.
For assay [2], the target named is T1, Mitogen-activated protein kinase kinase kinase 7 (Homo sapiens) (UniProt O43318).
T1 sequence (whole entry): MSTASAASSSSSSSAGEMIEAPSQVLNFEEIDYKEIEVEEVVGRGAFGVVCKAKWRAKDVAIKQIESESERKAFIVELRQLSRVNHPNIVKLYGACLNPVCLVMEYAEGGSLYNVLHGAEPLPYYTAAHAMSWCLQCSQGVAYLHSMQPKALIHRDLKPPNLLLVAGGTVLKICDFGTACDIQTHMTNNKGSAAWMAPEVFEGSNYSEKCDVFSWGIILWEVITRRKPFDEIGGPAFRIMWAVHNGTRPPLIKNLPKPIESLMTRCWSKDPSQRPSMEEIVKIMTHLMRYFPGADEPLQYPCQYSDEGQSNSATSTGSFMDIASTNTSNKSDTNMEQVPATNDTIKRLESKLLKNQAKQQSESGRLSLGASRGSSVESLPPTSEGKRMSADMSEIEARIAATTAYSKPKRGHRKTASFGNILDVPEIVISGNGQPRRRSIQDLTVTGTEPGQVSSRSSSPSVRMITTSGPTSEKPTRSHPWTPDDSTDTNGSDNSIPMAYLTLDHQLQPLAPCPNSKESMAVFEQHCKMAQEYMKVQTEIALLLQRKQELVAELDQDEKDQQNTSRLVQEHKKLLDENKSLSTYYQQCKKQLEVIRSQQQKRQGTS
As to conditions: at 1 µM.

Assay [3] has as its target T1, Mitogen-activated protein kinase kinase kinase 7 (Homo sapiens). As to conditions: at 10 µM.
Assay [4] deals with T2, Serine/threonine-protein kinase TAO1 (Homo sapiens) (UniProt Q7L7X3).
T2 sequence (whole entry): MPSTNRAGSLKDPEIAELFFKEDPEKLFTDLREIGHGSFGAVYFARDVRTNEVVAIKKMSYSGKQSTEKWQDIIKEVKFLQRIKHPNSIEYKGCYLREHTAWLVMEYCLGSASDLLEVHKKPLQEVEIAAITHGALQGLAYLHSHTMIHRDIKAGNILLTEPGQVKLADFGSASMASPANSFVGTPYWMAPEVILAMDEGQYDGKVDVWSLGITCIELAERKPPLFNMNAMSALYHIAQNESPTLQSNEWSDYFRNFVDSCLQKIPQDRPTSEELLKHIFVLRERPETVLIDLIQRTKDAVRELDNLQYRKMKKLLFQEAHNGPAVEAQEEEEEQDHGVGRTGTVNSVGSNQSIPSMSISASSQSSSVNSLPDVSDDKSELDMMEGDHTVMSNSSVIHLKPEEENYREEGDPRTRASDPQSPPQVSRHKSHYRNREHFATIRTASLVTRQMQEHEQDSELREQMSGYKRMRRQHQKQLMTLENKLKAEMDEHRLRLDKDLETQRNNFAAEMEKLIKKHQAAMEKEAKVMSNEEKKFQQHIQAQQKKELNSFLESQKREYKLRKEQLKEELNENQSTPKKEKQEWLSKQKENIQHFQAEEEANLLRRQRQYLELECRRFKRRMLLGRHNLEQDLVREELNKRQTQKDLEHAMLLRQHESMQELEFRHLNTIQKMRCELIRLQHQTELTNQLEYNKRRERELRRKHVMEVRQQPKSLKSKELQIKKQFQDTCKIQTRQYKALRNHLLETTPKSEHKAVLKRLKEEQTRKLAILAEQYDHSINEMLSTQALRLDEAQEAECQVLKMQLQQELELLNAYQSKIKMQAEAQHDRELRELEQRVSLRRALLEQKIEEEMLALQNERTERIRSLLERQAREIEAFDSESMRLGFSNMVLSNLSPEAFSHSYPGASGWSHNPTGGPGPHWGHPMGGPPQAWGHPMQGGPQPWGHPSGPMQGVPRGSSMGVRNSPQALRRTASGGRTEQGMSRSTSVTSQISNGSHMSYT
As to conditions: at 1 µM.

For assay [5], the target named is T2, Serine/threonine-protein kinase TAO1 (Homo sapiens). As to conditions: at 10 µM.
In assay [6] the target is T3, Serine/threonine-protein kinase TAO3 (Homo sapiens) (UniProt Q9H2K8).
T3 sequence (whole entry): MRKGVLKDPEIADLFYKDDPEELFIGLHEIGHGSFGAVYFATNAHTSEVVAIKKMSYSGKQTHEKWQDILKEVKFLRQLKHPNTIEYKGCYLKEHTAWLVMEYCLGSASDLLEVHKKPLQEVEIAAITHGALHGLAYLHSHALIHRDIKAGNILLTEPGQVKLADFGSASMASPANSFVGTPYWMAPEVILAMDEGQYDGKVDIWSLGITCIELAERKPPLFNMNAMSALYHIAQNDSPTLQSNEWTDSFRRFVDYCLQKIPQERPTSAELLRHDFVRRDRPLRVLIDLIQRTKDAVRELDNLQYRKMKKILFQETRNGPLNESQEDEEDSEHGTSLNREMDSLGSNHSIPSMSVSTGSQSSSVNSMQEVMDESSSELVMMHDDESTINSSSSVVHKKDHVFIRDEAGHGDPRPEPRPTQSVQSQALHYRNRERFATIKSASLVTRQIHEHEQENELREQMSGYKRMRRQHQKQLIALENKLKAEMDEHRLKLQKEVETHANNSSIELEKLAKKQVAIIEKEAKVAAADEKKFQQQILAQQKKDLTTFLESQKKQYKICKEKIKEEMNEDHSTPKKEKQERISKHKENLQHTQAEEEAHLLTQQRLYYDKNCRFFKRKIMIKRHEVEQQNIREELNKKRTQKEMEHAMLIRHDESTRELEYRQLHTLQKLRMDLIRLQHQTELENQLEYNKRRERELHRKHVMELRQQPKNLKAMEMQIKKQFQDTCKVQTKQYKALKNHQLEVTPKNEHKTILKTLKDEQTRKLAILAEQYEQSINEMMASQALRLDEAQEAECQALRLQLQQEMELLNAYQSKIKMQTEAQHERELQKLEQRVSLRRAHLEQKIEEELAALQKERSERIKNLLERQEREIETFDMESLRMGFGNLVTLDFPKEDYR
As to conditions: at 1 µM.

The target of assay [7] is T3, Serine/threonine-protein kinase TAO3 (Homo sapiens). As to conditions: at 10 µM.
Assay [8] concerns the target T4, Serine/threonine-protein kinase TBK1 (Homo sapiens) (UniProt Q9UHD2).
T4 sequence (whole entry): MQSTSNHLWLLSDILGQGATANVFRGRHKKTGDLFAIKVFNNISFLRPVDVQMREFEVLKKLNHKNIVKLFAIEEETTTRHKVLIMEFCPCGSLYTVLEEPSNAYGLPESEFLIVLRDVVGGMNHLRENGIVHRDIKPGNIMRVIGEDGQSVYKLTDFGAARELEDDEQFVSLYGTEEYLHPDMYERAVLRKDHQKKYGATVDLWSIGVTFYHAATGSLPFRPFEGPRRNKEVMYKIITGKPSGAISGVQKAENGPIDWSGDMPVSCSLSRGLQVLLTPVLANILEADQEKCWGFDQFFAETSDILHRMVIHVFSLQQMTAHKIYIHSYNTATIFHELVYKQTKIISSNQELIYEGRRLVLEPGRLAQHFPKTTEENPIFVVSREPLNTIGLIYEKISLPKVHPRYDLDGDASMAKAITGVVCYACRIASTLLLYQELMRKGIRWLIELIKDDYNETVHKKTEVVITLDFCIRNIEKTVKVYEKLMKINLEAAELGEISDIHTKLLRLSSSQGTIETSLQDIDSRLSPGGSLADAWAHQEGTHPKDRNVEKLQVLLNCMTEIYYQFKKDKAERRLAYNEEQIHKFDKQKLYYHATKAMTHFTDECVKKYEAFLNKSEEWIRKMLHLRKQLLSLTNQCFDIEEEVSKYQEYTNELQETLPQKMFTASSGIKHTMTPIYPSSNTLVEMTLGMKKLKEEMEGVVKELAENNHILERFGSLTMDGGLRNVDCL
As to conditions: at 1 µM.

The target of assay [9] is T4, Serine/threonine-protein kinase TBK1 (Homo sapiens). As to conditions: at 10 µM.
For assay [10], the target named is T5, TGF-beta receptor type-1 (Homo sapiens) (UniProt P36897).
T5 sequence (whole entry): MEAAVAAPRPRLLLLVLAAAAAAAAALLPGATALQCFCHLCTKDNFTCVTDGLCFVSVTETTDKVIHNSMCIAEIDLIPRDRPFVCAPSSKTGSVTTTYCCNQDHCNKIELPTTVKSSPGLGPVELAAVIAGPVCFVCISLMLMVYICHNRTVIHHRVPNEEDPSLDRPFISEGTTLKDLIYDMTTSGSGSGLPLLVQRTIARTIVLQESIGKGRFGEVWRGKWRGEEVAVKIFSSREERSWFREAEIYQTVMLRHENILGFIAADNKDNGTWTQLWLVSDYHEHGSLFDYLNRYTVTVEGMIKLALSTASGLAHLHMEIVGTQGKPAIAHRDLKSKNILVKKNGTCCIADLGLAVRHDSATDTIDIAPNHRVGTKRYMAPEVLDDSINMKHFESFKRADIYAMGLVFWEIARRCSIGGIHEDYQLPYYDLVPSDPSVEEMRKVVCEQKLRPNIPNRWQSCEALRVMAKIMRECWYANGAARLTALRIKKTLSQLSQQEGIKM
As to conditions: at 1 µM.

Assay [11] addresses T5, TGF-beta receptor type-1 (Homo sapiens). As to conditions: at 10 µM.
For assay [12], the target named is T6, Inhibitor of nuclear factor kappa-B kinase subunit alpha (Homo sapiens) (UniProt O15111).
T6 sequence (whole entry): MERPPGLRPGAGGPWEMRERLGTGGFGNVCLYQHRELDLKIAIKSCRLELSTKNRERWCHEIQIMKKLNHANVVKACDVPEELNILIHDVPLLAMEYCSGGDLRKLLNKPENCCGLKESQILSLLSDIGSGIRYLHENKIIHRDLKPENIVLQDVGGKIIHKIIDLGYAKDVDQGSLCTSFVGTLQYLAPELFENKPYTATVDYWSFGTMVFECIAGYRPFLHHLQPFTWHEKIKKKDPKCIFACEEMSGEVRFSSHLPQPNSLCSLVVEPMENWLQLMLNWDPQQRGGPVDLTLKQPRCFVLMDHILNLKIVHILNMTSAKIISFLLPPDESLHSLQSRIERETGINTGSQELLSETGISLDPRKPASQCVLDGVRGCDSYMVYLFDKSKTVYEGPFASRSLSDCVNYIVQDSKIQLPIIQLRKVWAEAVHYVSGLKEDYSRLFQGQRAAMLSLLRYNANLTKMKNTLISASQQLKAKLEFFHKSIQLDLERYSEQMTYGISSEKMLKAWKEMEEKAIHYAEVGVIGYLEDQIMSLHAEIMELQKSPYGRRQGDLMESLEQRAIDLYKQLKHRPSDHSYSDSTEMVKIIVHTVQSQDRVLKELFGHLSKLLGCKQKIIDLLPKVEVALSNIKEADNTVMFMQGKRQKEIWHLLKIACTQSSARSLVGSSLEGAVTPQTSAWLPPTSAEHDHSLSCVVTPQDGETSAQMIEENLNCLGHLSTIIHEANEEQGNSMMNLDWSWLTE
As to conditions: at 1 µM.

For the compound `Cc1cncc2cccc(S(=O)(=O)N3CCCN(C(=O)CN)C[C@H]3C)c12`, the residual activity in assay [1] was 85%; in assay [2], 88%; in assay [3], 83%; in assay [4] it was 81%; in assay [5], 28%; in assay [6] it was 93%. For the same compound, the residual activity was 65% in assay [7]; 68% in assay [8]; 55% in assay [9]; 78% in assay [10]; 86% in assay [11]; 93% in assay [12].

The record behind these values is ChEMBL document CHEMBL2218924, “A broad activity screen in support of a chemogenomic map for kinase signalling research and drug discovery” (Biochem J, 2013).
